Some test systems named below: SK-MEL-2 melanoma; EKVX NSCLC; SN12C renal; UO-31 renal; TK-10 renal; ACHN renal; CAKI-1 renal; A498 renal; CCRF-CEM leukemia; MOLT-4 leukemia; SR leukemia; RPMI-8226 leukemia; OVCAR-5 ovarian; OVCAR-4 ovarian; SK-OV-3 ovarian; IGROV1 ovarian; OVCAR-3 ovarian; HS 578T breast; NCI/ADR-RES ovarian.
Assay in all cases: NCI-60 one-dose screen, 48 h (100 = growth as untreated, 0 = no growth, -100 = all killed)
Conditions in all cases: 10 µM unless noted

The panel holds about 83,000 compounds, 20% with a hit somewhere; the sample as a whole holds those more often.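 Step 1: grow cells in 96-well plates. Step 2: add test compound at a single concentration. Step 3: incubate 48 h. Step 4: record percent growth.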 Values without a mark were called inactive. The source made the active and inactive calls. Rule for the calls: active = growth percent below 10; inactive = the rest.

Regarding `CCN(CC)c1ccc(C2=NN(C(C)=O)C(c3cc(OC)c(OC)c(OC)c3)C2)cc1` (configuration not stated), the growth in the assay with SK-MEL-2 melanoma is 31.8%; in the assay with EKVX NSCLC it was 29.8%; with SN12C renal it was 38.5%; in the assay on UO-31 renal, -19% (active); with TK-10 renal, 39.9%; in the assay with ACHN renal, 40.3%. Moreover, the growth in the assay with CAKI-1 renal is 21%; in the assay with A498 renal it was -22.1% (active); in the assay with CCRF-CEM leukemia, 12.6%; with MOLT-4 leukemia, 5.57% (active); in the assay on SR leukemia, -23.6% (active); in the assay with RPMI-8226 leukemia it was 2.54% (active). In addition, the growth in the assay with OVCAR-5 ovarian was 39%; with OVCAR-4 ovarian it was 46.9%; in the assay on SK-OV-3 ovarian, 31.5%; with IGROV1 ovarian it was -45.1% (active); in the assay on OVCAR-3 ovarian, -64.8% (active); in the assay with HS 578T breast, -12.2% (active). Moreover, the growth with NCI/ADR-RES ovarian is -23.9% (active).

As to `C=C1C(=O)O[C@H]2[C@H]1CC/C(COC(=O)CCC(=O)NCCOCCOCC(=O)Nc1ccc(OC)c(C(N)=O)c1O)=C\CC[C@@]1(C)O[C@@H]21`, the growth is 89.7% with SK-MEL-2 melanoma; 94.4% in the assay on EKVX NSCLC; 92.7% in the assay with SN12C renal; 92% in the assay with UO-31 renal; 96% in the assay with TK-10 renal; 87.3% in the assay with ACHN renal. Besides, the growth was 81.2% with CAKI-1 renal; 101% in the assay with A498 renal; 53.7% in the assay on CCRF-CEM leukemia; 97.1% in the assay on MOLT-4 leukemia; 46.8% in the assay on SR leukemia; 87% in the assay with RPMI-8226 leukemia. Further, the growth in the assay on OVCAR-5 ovarian is 109%; in the assay with OVCAR-4 ovarian, 110%; with SK-OV-3 ovarian, 96.7%; in the assay on IGROV1 ovarian, 59.2%; in the assay with OVCAR-3 ovarian, 85%; in the assay with HS 578T breast, 109%. In addition, in the assay with NCI/ADR-RES ovarian, the growth was 103%.

In the case of `Cc1ccc(S(=O)(=O)Oc2ccc(NC(=O)c3ccc(Cl)cc3)cc2)cc1`, the growth in the assay on SK-MEL-2 melanoma was 99.8%; in the assay on EKVX NSCLC, 91.3%; in the assay on SN12C renal it was 96.1%; with UO-31 renal, 91.6%; in the assay with TK-10 renal it was 92.5%; in the assay with ACHN renal, 102%. In addition, the growth in the assay on CAKI-1 renal is 100%; in the assay on A498 renal it was 93.9%; with CCRF-CEM leukemia it was 104%; in the assay on MOLT-4 leukemia it was 104%; with SR leukemia it was 93.6%; in the assay with RPMI-8226 leukemia it was 97.6%. Moreover, the growth is 107% in the assay with OVCAR-5 ovarian; 96.5% in the assay on OVCAR-4 ovarian; 98.5% with SK-OV-3 ovarian; 97.8% with IGROV1 ovarian; 103% with OVCAR-3 ovarian; 107% in the assay with HS 578T breast. The growth with NCI/ADR-RES ovarian was 99.4%.

For `CC1(C)C2CC1C1(/C=N\Nc3ccccc3)C(C2)C(C#N)(C#N)C1(C#N)C#N` (configuration not stated), the growth in the assay with SK-MEL-2 melanoma was 92.7%; in the assay on EKVX NSCLC, 89%; with SN12C renal, 90%; in the assay on UO-31 renal, 66.6%; in the assay with TK-10 renal, 133%; with ACHN renal, 75.9%. The growth is 70.1% with CAKI-1 renal; 97.1% in the assay with A498 renal; 83.7% in the assay with CCRF-CEM leukemia; 95.7% in the assay on MOLT-4 leukemia; 92.4% with SR leukemia; 90.1% in the assay with RPMI-8226 leukemia. In addition, the growth with OVCAR-5 ovarian is 103%; with OVCAR-4 ovarian, 82.5%; with SK-OV-3 ovarian, 97.4%; in the assay with IGROV1 ovarian it was 64.8%; in the assay with OVCAR-3 ovarian, 84.7%; in the assay on HS 578T breast, 93.9%. Besides, in the assay with NCI/ADR-RES ovarian, the growth was 87.8%.

Turning to `CCCCNC(=O)Oc1ccc(/C(=C(\C)c2ccc(Cl)cc2)c2ccc(OCCN(CC)CC)cc2)cc1`, the growth in the assay with SK-MEL-2 melanoma was 117%; in the assay with EKVX NSCLC it was 75%; in the assay on SN12C renal it was 75.4%; in the assay on UO-31 renal, 47.8%; in the assay with TK-10 renal it was 88.6%; in the assay on ACHN renal, 93.7%. Besides, the growth with CAKI-1 renal is 81.4%; with A498 renal, 71%; in the assay with CCRF-CEM leukemia it was 64.4%; with MOLT-4 leukemia, 58.4%; in the assay with SR leukemia, 3.33% (active); in the assay with RPMI-8226 leukemia it was 63.9%. Moreover, the growth in the assay with OVCAR-5 ovarian was 73.4%; with OVCAR-4 ovarian, 69.6%; in the assay with SK-OV-3 ovarian it was 75.3%; with IGROV1 ovarian, 81.6%; in the assay on OVCAR-3 ovarian it was 69.1%; in the assay with HS 578T breast, 74.4%. Besides, in the assay with NCI/ADR-RES ovarian, the growth was 81.4%.

Consider `Nc1ccc(Sc2ccc([N+](=O)[O-])c3nonc23)cc1`, for which the growth was 96.1% with SK-MEL-2 melanoma; 92.5% with EKVX NSCLC; 93.7% in the assay on SN12C renal; 65.6% in the assay with UO-31 renal; 111% in the assay on TK-10 renal; 23% in the assay on ACHN renal. Also, the growth was 103% with CAKI-1 renal; 80.2% with A498 renal; 27.7% in the assay with CCRF-CEM leukemia; 26.8% in the assay with MOLT-4 leukemia; 7.97% (active) in the assay on SR leukemia; 79.9% in the assay with RPMI-8226 leukemia. In addition, the growth was 108% in the assay on OVCAR-5 ovarian; 97.8% in the assay with OVCAR-4 ovarian; 96.8% in the assay on SK-OV-3 ovarian; 97% with IGROV1 ovarian; 78% with OVCAR-3 ovarian; 102% in the assay on HS 578T breast. Further, the growth in the assay with NCI/ADR-RES ovarian was 98.8%.

`C=C1C(=O)O[C@H]2[C@H]1CC/C(COC(=O)CSCC(=O)OC/C1=C/CC[C@@]3(C)O[C@H]3[C@H]3OC(=O)C(=C)[C@@H]3CC1)=C\CC[C@@]1(C)O[C@@H]21`: the growth is 68% in the assay on SK-MEL-2 melanoma; 57.7% with EKVX NSCLC; 22.1% in the assay with SN12C renal; 3.4% (active) with UO-31 renal; 9.84% (active) in the assay on TK-10 renal; 2.35% (active) in the assay on ACHN renal. The growth in the assay with CAKI-1 renal was 76.4%; in the assay with A498 renal, 81.1%; in the assay with CCRF-CEM leukemia, -7.55% (active); with MOLT-4 leukemia it was -3.7% (active); in the assay on SR leukemia it was 0.996% (active); in the assay with RPMI-8226 leukemia it was -2.24% (active). In addition, the growth with OVCAR-5 ovarian was 87.3%; in the assay with OVCAR-4 ovarian, 46.6%; with SK-OV-3 ovarian it was 97.5%; in the assay with IGROV1 ovarian, 7.28% (active); with OVCAR-3 ovarian, 3.24% (active); in the assay on HS 578T breast it was 59.7%. The growth in the assay with NCI/ADR-RES ovarian is 86.2%.

With `COc1cc(C(=O)c2cnc(-c3c[nH]c4cccc(C)c34)[nH]2)cc(OC)c1OC`, the growth was 35% with SK-MEL-2 melanoma; 29.7% in the assay on EKVX NSCLC; 28.1% in the assay with SN12C renal; 17% with UO-31 renal; 43.8% with TK-10 renal; 26.4% in the assay on ACHN renal. Moreover, the growth was 6.61% (active) with CAKI-1 renal; -12% (active) in the assay with A498 renal; 6.39% (active) with CCRF-CEM leukemia; 8.85% (active) with MOLT-4 leukemia; 4.87% (active) in the assay with SR leukemia; 10% in the assay on RPMI-8226 leukemia. Also, the growth with OVCAR-5 ovarian is 46.5%; with OVCAR-4 ovarian it was 34.5%; in the assay on SK-OV-3 ovarian, 41.1%; in the assay on IGROV1 ovarian, 22.1%; in the assay on OVCAR-3 ovarian it was -49% (active); in the assay on HS 578T breast, 21.2%. For the same molecule, in the assay with NCI/ADR-RES ovarian, the growth was 3.24% (active).

The record behind these values is PubChem BioAssay (NCI).
